Screens deposited in PubChem BioAssay by National Center for Advancing Translational Sciences (NCATS).
KB-3-1 tox: qHTS assay for MDR1-selective chemotherapeutics: Primary screen using the parental adenocarcinoma cell KB-3-1; Potency, µM (series often up to 46.1 µM), usual class: cytotoxic; 1.4% of 400,000 active; AID 1347075, 2019; KB-3-1 viability, CellTiter-Glo ATP luminescence, 72 h; note: % is set by controls: 0 for no effect and ±100 for the full control effect; nearly all actives have a fitted effect of over 60% in size
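Screening of KB-3-1 cells (DMEM, 10% FBS, phenol-red free) ran from lowest to highest compound concentration; after 72 h at 37 °C viability was read luminescently and curves fitted.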
HT1080 IDH1KD tx: qHTS for induction of synthetic lethality in tumor cells producing 2HG: qHTS for the HT-1080-IDH1KD cell line. Potency, µM (titrated, usually from 46.1 µM), inactives show at the highest dose activity, negative = toxicity, hits mostly cytotoxic. HT-1080 IDH1 knockdown viability, ATP luminescence, 48 h. AID 686971, 2013. 2% of 360,000 active;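 note: 0% = DMSO wells and -100% = cell-free medium wells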
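CellTiter-Glo luminescence after 48 h compound exposure at 37 degrees C of IDH1-knockdown HT-1080 cells in 5% FBS RPMI. %Activity scaled between DMSO wells and cell-free media wells, with curves fitted and assigned curve classes.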
SW480 rereplic: A quantitative high throughput screen for small molecules that induce DNA re-replication in SW480 colon adenocarcinoma cells; Potency, µM (highest dose often 46.1 µM), for inactives: at the highest dose re-replication activation, hits mostly activators; 1.8% of 340,000 active; SW480 DNA re-replication, Hoechst DNA content imaging, 48 h; note: % of control where 0% means no effect; nearly all actives have a fitted effect of over 55% in size
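Compounds, transferred as 23 nL by pin tool, were incubated with cells for 48 hr; DNA content per nucleus was then quantified by Hoechst staining and fluorescence plate imaging.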
KB-V1 MDR tox: qHTS assay for MDR1-selective chemotherapeutics: Primary screen using the drug-selected MDR subline cells KB-V1; 3.4% of 400,000 active; KB-V1 MDR cells viability, CellTiter-Glo, 72 h; Potency, µM (top dose mostly 46.1 µM), usual class: cytotoxic; AID 1347076, 2019; note: % is set by controls: 0 for no effect and ±100 for the full control effect; nearly all actives have a fitted effect of over 60% in size
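Readout: CellTiter-Glo luminescence, 10 min after addition. Cells: KB-V1 MDR subline, 72 h at 37 degrees C with compound. Analysis: corrected, normalized data fitted to concentration-effect curves.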
MCF10A rerep: A quantitative high throughput screen for small molecules that induce DNA re-replication in MCF 10a normal breast cells; MCF 10A DNA re-replication, Hoechst nuclear intensity, 48 h; Potency, µM (series often up to 46.1 µM), for inactives: top-dose activity, positive = re-replication, actives largely listed as activators; 2.9% of 350,000 active; note: % of control where 0% means no effect; nearly all actives have a fitted effect of over 50% in size
HT1080-NT tox: qHTS for induction of synthetic lethality in tumor cells producing 2HG: qHTS for the HT-1080-NT fibrosarcoma cell line. HT-1080-NT fibrosarcoma viability, CellTiter-Glo ATP luminescence, 48 h. Potency, µM (top dose mostly 46.1 µM), for the others: at the top dose activity, negative = less viability, actives largely listed as cytotoxic. 1.6% of 360,000 active;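 note: NT is the 2HG producing partner of a matched IDH1 knockdown line; 0% = DMSO-treated cells and -100% = media-only wells without cells; nearly all actives have a fitted effect of over 55% in size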
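HT-1080-NT; 750 cells/well; 5% FBS RPMI; 48 h compound, 37 degrees C; CellTiter-Glo luminescence; curve fitting and curve-class assignment.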
The depositor's hits bear a star; i = inactive; ? = inconclusive; nt = no result shown. A selection: hits, their analogues and other compounds. The true share with any hit is near 7.9%. Calls come from the whole dose curve; as a rule, active = well fitted curve in the direction sought with a large enough effect; inconclusive = small, poorly fitted or top-dose-only effect, or another doubt; inactive = no such curve, though single readings can be large; an effect the other way counts as inactive or inconclusive. Potency is the fitted concentration of half-maximal effect.

SMILES | KB-3-1 tox | HT1080 IDH1KD tx | SW480 rereplic | KB-V1 MDR tox | MCF10A rerep | HT1080-NT tox
COc1ccc(OC)c(NC(=O)C2CCN(c3cc(-c4ccccc4)nc4ncnn34)CC2)c1 | i | -7% | 0% | 15µM* | 22% | 0%
Cc1ccc(C(=O)NC(C)c2ccc(S(N)(=O)=O)cc2)s1 (stereo not given) | i | 0% | 2% | i | -5% | 11%
Cc1ccc(O)c(C(=O)c2cnc3c(c2)CN(C)C(=O)N3)c1 | ? | ? | ? | 7.9µM* | ? | ?
CC(NC(=O)COC(=O)C1CC2CCCC(C1)C2=O)c1ccccc1 (stereo not given) | i | -11% | -5% | i | 0% | 13%
CCOC(=O)c1ccc(NC(=O)c2cccc3c2C(=O)N(CC2CCCO2)C3)cc1 (stereo not given) | i | -6% | -4% | i | 9% | 0%
O=C1C(=O)c2ccccc2C(O)=C1C1CCC(c2ccc(Cl)cc2)CC1 (stereo not given) | ? | 15% | 3% | ? | 0.033µM* | ?
Oc1ccc(-c2nc3c4c(ncn3n2)-c2ccccc2CC42CCCC2)cc1 | i | 17% | 1% | ? | 4.6µM* | 12%
CC(C)(C)C(=O)NCCN1C(=O)S/C(=C\c2ccc([N+](=O)[O-])cc2)C1=O | i | -19% | -33% | i | ? | -23%
CCOC(=O)CCCCC(=O)c1[nH]c(=O)[nH]c1CSc1nnc2c3ccccc3n(C(C)C)c2n1 | i | -19% | -6% | 15µM* | 23% | -20%
Cc1ccc(S(=O)(=O)Nc2ccccc2C(=O)OC(C)C(=O)Nc2ccc3ccccc3c2)cc1[N+](=O)[O-] (stereo not given) | i | -15% | 18% | ? | 10% | -11%
COc1ccc(CCN(CC(=O)NC2CCCC2)C(=O)CCC(=O)Nc2cc(C)on2)cc1OC | i | 8% | 0% | i | -6% | 6%
O=C(Nc1nccs1)c1ccc(Br)cc1 | i | 7% | 15µM* | i | -2% | 2%
O=C1c2cccc3cccc(c23)C(=O)N1CC1CCN(CC(O)COCc2ccc3c(c2)OCO3)CC1 (stereo not given) | ? | 21µM* | 5% | ? | ? | 21µM*
Cc1ccccc1NC(c1cccc(Cl)c1)c1nnnn1C1CCCCC1 (stereo not given) | i | 3% | -5% | ? | -4% | 1%
COc1cccc(OCC(O)CN2CCN(CCN3C(=O)c4cccc5cccc(c45)C3=O)CC2)c1 (stereo not given) | i | ? | ? | ? | -39% | -28%
O=C(O)Cn1c(CCS(=O)(=O)c2ccc(Br)cc2)nc2ccccc21 | i | 24% | -3% | i | -12% | 8%
Cc1cc(/C=C(\C#N)C(=O)Nc2ccccc2)c(C)n1-c1ccc(F)cc1 | i | nt | nt | i | nt | nt
Cc1ccc(NC(=O)c2ncn(CC(=O)NCc3ccc4[nH]ccc4c3)n2)cc1C | i | -1% | 0% | i | 27% | 1%
Cc1cc(NC(=O)CSc2ccc3nnc(-c4cccc(F)c4)n3n2)no1 | i | -11% | 1% | i | 1% | -16%
C=CC[n+]1c(-c2ccc(OC)c(OC)c2)csc1NNC(=O)Nc1ccccc1 | ? | 16µM* | -2% | 18µM* | 16% | ?
COc1ccc(C(=O)N/N=C/c2ccccc2OC(=O)c2ccccc2)cc1 | 18µM* | 4.1µM* | ? | 13µM* | ? | 4.6µM*
CCCn1c(CN2CCN(C(=O)OCC)CC2)nc2cc([N+](=O)[O-])ccc21 | i | -10% | -2% | ? | 9% | -2%
CCN1CCCC1CN(Cc1cc2ccc(C)cc2[nH]c1=O)C(=S)Nc1cccc(OC)c1 (stereo not given) | i | 18µM* | ? | i | 15% | ?
COc1cc(/C=N\Nc2nc3ccccc3[nH]2)cc(OC)c1OC | i | -20% | 0% | 5.8µM* | ? | -24%
Cc1cc2ccccn2c1C(=O)c1nc(NCc2ccccc2)ncc1Cl | i | 2% | -76% | ? | 1% | 4%
SMILES | KB-3-1 tox | HT1080 IDH1KD tx | SW480 rereplic | KB-V1 MDR tox | MCF10A rerep | HT1080-NT tox
Cc1cccc(NC(c2ccc(C)s2)c2ccc3ccc(C)nc3c2O)n1 (stereo not given) | i | -1% | ? | i | 5.8µM* | -1%
N#C/C(=C\c1cccc(O)c1)C(=O)N1CCCCC1 | i | -11% | ? | ? | 18µM* | -1%
O=C(Nc1ccc(-c2nc3ccccc3[nH]2)cc1)C1CCCO1 (stereo not given) | ? | 11µM* | -1% | ? | -4% | 10µM*
O=C(NCc1ccc(F)cc1)C1CCCN1S(=O)(=O)c1ccc(F)cc1 (stereo not given) | i | 8% | nt | i | nt | 5%
CCOC(=O)c1cc2c(=O)n3ccccc3nc2n(C(C)C)c1=NC(=O)c1c(-c2c(F)cccc2Cl)noc1C | ? | 7% | 18µM* | ? | ? | -11%
COc1ccc(N(CC(=O)Nc2cc(C)on2)S(=O)(=O)c2cc(C)ccc2C)cc1 | ? | ? | ? | 5.8µM* | 23% | ?
COc1ccc(C(=O)NC(=S)NCc2ccco2)cc1OC | i | -1% | -4% | i | 3% | -16%
COc1cc2ccccc2cc1C(=O)N1CCCC(C(F)(F)F)C1 (stereo not given) | i | -11% | -6% | 15µM* | -4% | 2%
O=C(N/N=C/c1cccc(O)c1)c1ccc(NC(=O)C2CCCCC2)cc1 | i | -27% | -4% | i | 19% | -7%
CCCCn1c(CNC(=O)C23CC4CC(CC(C4)C2)C3)nnc1SC(C)CC (stereo not given) | ? | ? | 7% | 21µM* | ? | ?
O=C1[C@H]2C(c3ccccc3)=NN(c3ccccc3)[C@H]2C(=O)N1c1ccccc1 | ? | -6% | -79% | i | 0.65µM* | -7%
O=C(COc1cccc(Cl)c1)Nc1ccccc1N1CCCCC1 | i | -1% | 6% | ? | 18µM* | 5%
O=C(C/C=N/OCc1c(Cl)cccc1Cl)c1ccc(Cl)cc1 | i | 11% | 16% | i | 23µM* | -1%
